Data on 28 compounds can be found in article PMC4336329 (PLoS ONE, 2015).

In all, about 310,000 compounds went through this assay and about 14,000 (4.5%) showed an effect of 50% or more. Effects have a minus sign here. The sample holds strong results, similar compounds and a random draw of the others, so the mix is not that of the screen.
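Also: peak tail current of the secondary pulse compared with the same well before compound.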

The target of this experiment is human ether-à-go-go-related gene (hERG) potassium channel (human, UniProt Q12809). The experiment in a line: primary screen, population patch clamp on CHO cells stably expressing hERG; higher = less effect of the substance.
Chain of human ether-à-go-go-related gene (hERG) potassium channel (Q12809 whole entry, looked up): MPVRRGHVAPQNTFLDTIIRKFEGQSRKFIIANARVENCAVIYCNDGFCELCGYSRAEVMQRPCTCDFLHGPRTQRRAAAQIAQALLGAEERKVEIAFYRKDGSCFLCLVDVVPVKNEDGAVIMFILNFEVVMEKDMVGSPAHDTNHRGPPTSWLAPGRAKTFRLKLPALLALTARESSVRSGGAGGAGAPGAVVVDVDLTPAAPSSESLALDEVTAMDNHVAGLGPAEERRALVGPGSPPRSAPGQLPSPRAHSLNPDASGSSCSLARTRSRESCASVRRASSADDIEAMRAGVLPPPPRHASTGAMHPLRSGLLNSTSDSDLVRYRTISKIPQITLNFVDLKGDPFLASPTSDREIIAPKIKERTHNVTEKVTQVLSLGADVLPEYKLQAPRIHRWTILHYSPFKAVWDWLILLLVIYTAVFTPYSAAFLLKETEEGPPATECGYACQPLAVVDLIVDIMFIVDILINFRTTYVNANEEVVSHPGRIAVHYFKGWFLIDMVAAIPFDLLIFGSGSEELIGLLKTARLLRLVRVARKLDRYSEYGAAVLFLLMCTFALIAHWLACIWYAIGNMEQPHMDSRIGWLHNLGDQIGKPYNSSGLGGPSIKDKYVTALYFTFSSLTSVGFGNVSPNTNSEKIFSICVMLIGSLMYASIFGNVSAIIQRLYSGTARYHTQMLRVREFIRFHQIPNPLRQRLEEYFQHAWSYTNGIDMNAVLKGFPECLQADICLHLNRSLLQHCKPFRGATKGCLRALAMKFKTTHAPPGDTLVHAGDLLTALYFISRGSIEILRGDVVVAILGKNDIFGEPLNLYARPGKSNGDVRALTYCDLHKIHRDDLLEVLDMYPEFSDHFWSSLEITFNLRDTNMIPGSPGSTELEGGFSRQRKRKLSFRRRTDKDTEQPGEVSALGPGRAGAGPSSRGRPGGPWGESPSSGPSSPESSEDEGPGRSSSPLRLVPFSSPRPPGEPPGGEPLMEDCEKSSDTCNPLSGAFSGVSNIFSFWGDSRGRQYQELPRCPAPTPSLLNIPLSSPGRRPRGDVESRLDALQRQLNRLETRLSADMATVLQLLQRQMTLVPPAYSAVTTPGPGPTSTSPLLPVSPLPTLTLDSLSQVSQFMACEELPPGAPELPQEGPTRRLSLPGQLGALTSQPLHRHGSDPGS
`CC(C)(C)c1cc(C(=S)N2CCN(CCO)CC2)cc(C(C)(C)C)c1O`: the “hERG current change (%, negative = inhibition) at 10uM” value turned out to be -26.6%.
As for `COc1cc(C(=O)N/N=C/c2ccc(OC(=O)c3ccccc3Cl)cc2)ccc1O`, the figure is -10.5%; as for `Oc1c(Br)cc(Cl)cc1C=Nc1ccc(N2CCOCC2)cc1`, 19.6%; as for `CCOC(=O)C1CCN(Cc2ccc(O)c(OC)c2)CC1`, -13.7%.
Then `COc1ccc(C(=O)Nc2ccccc2C)cc1S(=O)(=O)N1CCOCC1`, with 2.73%.
As for `CC(=O)c1ccc(NC(=O)C2=CC(c3cccs3)=NS(=O)(=O)N2C)cc1`, the figure is -0.218%; as for `NNC(=O)c1ccc(COc2ccc3c(c2)CCC3)o1`, 0.852%; as for `CCn1c(SCC(=O)Nc2nc(C)c(C)s2)nnc1-c1cccnc1`, -26.2%.
For `COc1cc2c(=O)n(Cc3ccccc3)c(=O)n(CC(=O)NCCc3ccccc3)c2cc1OC`, the “hERG current change (%, negative = inhibition) at 10uM” value is listed as 0.36%.
`CC(C)c1ccc(CNc2c([N+](=O)[O-])c(=O)oc3ccccc23)cc1`: the “hERG current change (%, negative = inhibition) at 10uM” value is 14.2%.
As for `O=C(Nc1ccc(S(=O)(=O)N2CCCCCC2)cc1)c1ccco1`, the figure is -72.5%; as for `Cc1c(C)n(C)c2ccc(C(=O)NCCCN3CCCC3)cc12`, -23.8%.
Then `COc1ccc(CNCC(O)COc2ccc(C)cc2[N+](=O)[O-])cc1` (stereo not shown), with -71.2%; and `Cc1ccccc1COC(=O)c1cc([N+](=O)[O-])ccc1N1CCOCC1`, with -18.8%; and `Cc1ccc(OCCn2c(=O)n(C)c3ccccc32)cc1`, with -1.88%.
For the compound `CCOC(=O)N1CCN(C(=O)c2cc3c(s2)-c2ccc(Cl)cc2S(=O)(=O)C3)CC1`, the “hERG current change (%, negative = inhibition) at 10uM” value is -66.5%.
Consider `COc1cc2c(cc1OC)C(c1cccs1)N(C(=O)c1ccncc1)CC2` (stereo not shown), for which the “hERG current change (%, negative = inhibition) at 10uM” value is listed as -66.8%.
Consider `FC(F)(F)c1cccc(Nc2nc(N3CCCC3)nc(N3CCCC3)n2)c1`, for which the “hERG current change (%, negative = inhibition) at 10uM” value is reported as 23.7%.
Take `C[C@H]1CCC[C@H](O)CCCCCc2cc(O)cc(O)c2C(=O)O1`: the “hERG current change (%, negative = inhibition) at 10uM” value is on record as -51%.
Then `O=C1c2ccccc2C(=O)N1CCCCN(C(=O)c1ccco1)c1ccc(Cl)cc1`, with -55.7%; and `CCOc1ccc(C(=O)NCC(=O)N2CCC(C)CC2)cc1OCC`, with 3.68%; and `Cc1ccc(C(=O)c2c3ccccc3[n+]([O-])n2CCC(=O)O)cc1`, with 14.4%.
Then `CCC(C)(C(=O)Nc1c(C)cccc1C)N(C)C(=O)c1ccc2ccccc2n1` (stereo not shown), with 8.52%; and `Cc1cnc(C)c(N2CCN(Cc3cn(C)nc3-c3cccc(Cl)c3)CC2)n1`, with -49.6%; and `Cc1cc(OCC(=O)OCC(=O)NC2CCCCC2C)ccc1Cl` (stereo not shown), with 0.466%.
With `CCOC(=O)C(C)/C(C)=N\Nc1ccc([N+](=O)[O-])cc1[N+](=O)[O-]` (stereo not shown), the “hERG current change (%, negative = inhibition) at 10uM” value is recorded as -53.2%.
Then `Cc1ccc(Oc2ccc(OCC(=O)NC(C)C(=O)O)cc2)cc1` (stereo not shown), with -25.1%.
As for `COc1ccc(OC)c(CCNC(=O)CCc2nnc3ccc(N4CCOCC4)nn23)c1`, the figure is 16.1%.
